# IL-1B inflam inh = qHTS for Inhibitors of Inflammasome Signaling: IL-1-beta AlphaLISA Primary Screen. AID 743279, 2014. 4.7% of 360,000 active. THP-1 LPS/ATP IL-1B secretion, AlphaLISA, 16 h; active compounds read low. activity change, % at 57.5 µM; in the data active = activity change below about -50%; inconclusive = mostly about -30% to -49%; note: % is set by controls: 0 for no effect and ±100 for the full control effect
#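 Secreted IL-1B measured by AlphaLISA bead assay after 16 h compound exposure of THP-1 cells; compounds (final up to 57.5 uM) added 1 h before LPS (250 ng/mL) and ATP (1.25 mM) stimulation; lower signal means less secretion.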
# ClpP mod = qHTS Assay for Activators of ClpP; ATP-dependent Clp protease proteolytic subunit (Bacillus subtilis (strain 168)), P80244; purified B. subtilis ClpP, FRET peptide cleavage, 20 min; Potency, µM (series often up to 57.5 µM), without a hit: top-dose activity change, negative = active; 1.9% of 340,000 active; active = well fitted falling curve with a large enough effect; inconclusive = small, poorly fitted or top-dose-only effect; inactive = no such curve, though single readings can be large or run the other way; note: potency is the fitted concentration of half-maximal effect; the source files actives as falling curves though it sought activators and does not explain the sign; nearly all actives have a fitted effect of over 65% in size
#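 Buffer: 100 mM Tris/HCl pH8, 100 mM KCl, 0.05% low protease BSA, 2.5% glycerol, 0.01% Tween-20. ClpP 10 microg/mL final; 20 min RT; delta FRET normalized to ADEP and DMSO controls.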
# TDP1 cell CPT = qHTS for Inhibitors of human tyrosyl-DNA phosphodiesterase 1 (TDP1): qHTS in cells in presence of CPT; chicken DT40 Tdp1-/-;hTDP1 cells + 20 nM CPT, ATP luminescence, 48 h; Potency, µM (top dose mostly 46.2 µM), inactives show at the highest dose activity change, negative = growth inhibition, hits mostly inhibitors; 12% of 420,000 active; note: potency is the fitted concentration of half-maximal effect; % is set by controls: 0 for no effect and ±100 for the full control effect; nearly all actives have a fitted effect of over 55% in size
#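 Chicken DT40 Tdp1-/- cells complemented with human TDP1, 400 cells/well, exposed to compounds plus 20 nM camptothecin for at least 48 h at 37 C; viability read as ATP content by CellTiter-Glo luminescence.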
# TDP1 cell noCPT = qHTS for Inhibitors of human tyrosyl-DNA phosphodiesterase 1 (TDP1): qHTS in cells in absence of CPT; Potency, µM (doses to about 46.2 µM), for inactives: at the highest dose activity change, negative = growth inhibition, actives largely listed as inhibitors; DT40 Tdp1-/- hTDP1 cells, no CPT, ATP luminescence, 48 h; 15% of 420,000 active; note: potency is the fitted concentration of half-maximal effect; % is set by controls: 0 for no effect and ±100 for the full control effect; nearly all actives have a fitted effect of over 55% in size
#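 Readout: luminescence from CellTiter-Glo after 30 min in the dark at RT. Cells: DT40 Tdp1-/- with stable hTDP1, 400/well. Exposure: compounds alone, ≥48 hr, 37 °C.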
# DRD3 antagonist = qHTS of D3 Dopamine Receptor Antagonist: qHTS; 2.5% of 360,000 active; D(3) dopamine receptor (Homo sapiens), P35462; D3R cells, DiscoveRx beta-arrestin luminescence, antagonist mode; active compounds read low; AID 652054, 2013; max response, negative = inhibition, %; in the data active = max response below about -50%; inconclusive = no clear call, values can overlap the other calls; note: % is set by controls: 0 for no effect and ±100 for the full control effect
#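 Cells plated overnight at 1500 cells/well, then exposed to library compounds with dopamine controls for 90 minutes at 37 degrees C. DiscoveRx reagent added for 30–60 minutes at room temperature; luminescence read, quantitative HTS format.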
# D3 ag = qHTS of D3 Dopamine Receptor Agonist: qHTS. 0.58% of 410,000 active. D3R DiscoveRx beta-arrestin cells, luminescence, 90 min. max activation, %; in the data active = max activation above about 30%; note: 0% is about no effect
#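 Cells at 1500/well, incubated overnight, then treated with pinned compounds (dopamine as control) for 90 min at 37 degrees C. DiscoveRx reagent added for 30 - 60 minutes at room temperature; luminescence read.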
# Numbers without * were called inactive; ? = inconclusive; / = no result given; [ ] = another dose, or the depositor's remark. This is a sample that favours compounds with a hit; in the whole collection about 21% have one here. Unless noted, calls come from the whole dose curve; as a rule, active = well fitted inhibition curve with a large enough effect; inconclusive = small, poorly fitted or top-dose-only effect; inactive = flat fitted curve, though single readings scatter.
SMILES,IL-1B inflam inh,ClpP mod,TDP1 cell CPT,TDP1 cell noCPT,DRD3 antagonist,D3 ag
CCCCc1ccc(NC(=O)c2cccn(Cc3ccc(Cl)cc3)c2=O)cc1,/,-2.9%,-21.9%,-22.1%,/,5.4
COCCO[C@H]1CCC2C3CC=C4C[C@@H](O)CC[C@]4(C)C3CC[C@@]21C (stereo partly specified),52.6,/,?,?,12.0,23.0
CN1C(CC(=O)c2ccccc2)CCCC1CC(O)c1ccccc1 (stereo unspecified),-18.2,-3.7%,?,-20.4%,-80.5*,-45.9
O=C1CN=C(c2ccccc2)c2cc(Cl)ccc2N1CC1CC1,/,/,?,23.7µM*,/,2.1
CCCn1ncc(CN2CCCC(C(=O)c3cccc(OC)c3)C2)c1C (stereo unspecified),4.7,/,?,-20.8%,?,-16.2
Cc1nnc(N2CCC(C(=O)NCc3ccc(N(C)C)cc3)CC2)c2nn(-c3ccccc3)c(C)c12,/,?,?,?,/,-13.8
Cc1ccc(-n2nc(C)c3c2NC(=O)CSC3c2ccc3c(c2)OCO3)cc1 (stereo unspecified),-4.6,-0.1%,-29.5%,?,-0.6,-18.8
COc1ccc(NC(=O)Nc2ccc3c(c2)C(=O)N([C@H](C)CO)C[C@H](C)[C@@H](CN(C)S(=O)(=O)c2ccc(OC)cc2)O3)cc1,20.8,-2.0%,?,?,2.3,-12.8
CCN(CC)c1ccc(CC2C(=O)N(C)C(=O)N(C)C2=O)cc1,-11.6,8.91µM*,?,?,7.6,0.9
O=C(c1ccc(Cl)cc1)C1CCCN(C2CCSCC2)C1 (stereo unspecified),-6.4,/,3.9%,?,-23.2,-6.4
COC(=O)C1=C(c2ccccc2OCc2ccccc2)C[C@@H]2CC[C@H]1N2C(=O)NCc1cccc(F)c1,?,-1.0%,?,?,-11.2,-14.7
O=C(CN1C(=O)c2ccccc2C1=O)N1CCN(c2nnc(-c3ccccc3)c3ccccc23)CC1,9.8,0.8%,-18.5%,?,-5.1,1.6
C[C@@H]1CN([C@H](C)CO)S(=O)(=O)c2ccc(C#Cc3cccc(F)c3)cc2O[C@@H]1CN(C)C(=O)CN1CCOCC1,?,1.7%,?,18.4µM*,-8.0,-9.4
COc1ccc(C#Cc2ccc3c(c2)O[C@H](CN(C)C(C)=O)[C@H](C)CN([C@@H](C)CO)S3(=O)=O)cc1,22.0,3.8%,23.1µM*,14.6µM*,-16.8,-12.2
C[N+]1(CC2COC(c3ccco3)O2)CCCCC1 (stereo unspecified),-5.9,/,0.9%,-2.5%,-7.6,3.9
COc1ccc(CC(=O)C2C(=O)N(C)c3ccccc32)cc1OC (stereo unspecified),3.8,-3.8%,-11.4%,?,?,0.5
CC(=O)c1ccc(N2CCN(c3ccc4cc(S(=O)(=O)N5CCCCC5)ccc4n3)CC2)cc1,/,?,?,3.66µM*,/,7.0
COc1ccc(-c2nnc3n2N(C(C)=O)C(c2ccc(Cl)c(Cl)c2)=C(C(C)=O)S3)cc1,/,-0.6%,3.26µM*,4.11µM*,/,1.7
Cn1cc(C(=O)OCC(=O)NC2CCCC2)c2ccccc21,-8.0,-0.4%,-13.2%,-22.0%,18.7,-5.9
Cc1ccc(NC(=O)CN2C(=O)CN=C(c3ccccc3)c3cc(Cl)ccc32)cc1,-65.6*,-3.2%,?,?,0.2,-7.4
COC(=O)C1=C(c2ccc(C(C)=O)cc2)C[C@@H]2CC[C@H]1N2C(=O)NCc1ccc(C(F)(F)F)cc1,26.5,-0.2%,?,?,3.4,-1.3
Cc1ccc(-n2nc3c(=O)n(CC(=O)NCC(C)c4ccccc4)nc(C)c3c2C)cc1 (stereo unspecified),/,-5.0%,20.6µM*,?,/,-5.2
O=C1Nc2ccc(Br)cc2C(c2ccccc2Cl)=NC1O (stereo unspecified),-10.2,-2.0%,-16.5%,?,-14.4,-2.1
CCOC(=O)c1c(C)[nH]c(C)c1S(=O)(=O)N1CCC(C(=O)N2CCN(c3cccc(Cl)c3)CC2)CC1,/,1.2%,?,?,/,9.2
CC(NCc1ccccc1C(F)(F)F)C(O)c1ccccc1 (stereo unspecified),-17.9,/,-1.1%,-24.5%,-9.7,-0.5
SMILES,IL-1B inflam inh,ClpP mod,TDP1 cell CPT,TDP1 cell noCPT,DRD3 antagonist,D3 ag
COC(=O)C1=C(c2ccc(OC(F)(F)F)cc2)C[C@@H]2CC[C@H]1N2C(=O)NC1Cc2ccccc2C1,-23.5,1.9%,23.1µM*,?,17.2,5.7
COc1ccc(C2=C(C(C)=O)Sc3nnc(-c4ccc(Cl)cc4)n3N2C(C)=O)cc1OC,/,?,4.11µM*,2.31µM*,/,1.2
COc1cc2c(cc1OC)[C@@H]1C(=O)c3ccc4c(c3O[C@@H]1CO2)C[C@H](C(C)C)O4,?,/,0.259µM*,0.164µM*,42.7,3.4
Cc1cc[n+](Cc2ccccc2)cc1,36.5,-0.7%,?,?,15.2,2.7
COc1cccc(C(=O)NCc2nc(-c3cccc(NC(=O)c4ccoc4C)c3)oc2C)c1OC,/,/,?,6.51µM*,/,/
c1ccc(C[n+]2ccccc2)cc1,0.0,-2.3%,?,16.4µM*,0.8,0.0
COc1ccc(CNC(=O)C2CCN(c3nc(OC)nc(OC)n3)CC2)cc1,12.9,1.4%,?,16.4µM*,-7.1,3.5
CCCN1CCO[C@@H]2c3cc(O)ccc3OC[C@@H]21,/,/,6.0%,-3.8%,/,/
FC(F)(F)c1cccc(C2=CCN(CCc3ccc4ccccc4c3)CC2)c1,/,/,-18.0%,-47.6%,/,-17.8
C[C@@H]([C@H](O)c1ccccc1)N(C)C,/,/,2.2%,-10.0%,/,8.1
COC(=O)C1=C(c2cc3ccccc3s2)C[C@@H]2CC[C@H]1N2C(=O)NCCNC(C)=O,17.0,0.0%,-7.0%,-13.3%,16.0,-6.1
COC(=O)C1=C(c2ccc3ccccc3c2)C[C@@H]2CC[C@H]1N2C(=O)NC1Cc2ccccc2C1,-7.1,-4.7%,?,?,-26.4,-2.4
O=c1[nH]c(=O)n(Cc2ccccc2Cl)c(O)c1/C=C1/C=CC=N1,22.4,/,5.8µM*,5.8µM*,?,-7.6
